In PubChem BioAssay:
Results filed as inconclusive are left out. Active and inactive are the calls of the source.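 Rule for the calls, unless noted: active = inhibition above the screen-wide mean plus 3 SD, about 51%; inactive = the rest.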

Legend:
[1] = rapamycin-like changes in RPL19A-GFP expression – cell-based, S. cerevisiae, multiplex flow cytometry, primary screen (AID 1862; in the data active = percent of DMSO control GFP below about 86%;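 note: lower values mimic rapamycin by blocking the RPL19A rise seen in DMSO cells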); settings: S. cerevisiae RPL19A-GFP strain, flow cytometry fluorescence, 3 h; at 10 µM; stronger effect = lower value
[2] = TOR pathway GLN3 branch reporter MEP2-GFP changes – S. cerevisiae, multiplex flow cytometry, primary screen (AID 1867;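 active = GFP response, as percent of the DMSO control, above the screen-wide mean plus 3 SD, about 139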;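 note: median GFP channel fluorescence of barcode-gated MEP2-GFP cells measured by flow cytometry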); settings: S. cerevisiae MEP2-GFP strain, 3 h, at 10 µM, stronger effect = higher value, 100% means same as DMSO wells
[3] = TOR pathway RTG branch CIT2 reporter changes – S. cerevisiae, GFP fusion, multiplex flow cytometry, primary screen (AID 1870;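 active = percent response above a set limit, the screen-wide mean plus 3 SD, cut at about 130% in these data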;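 note: barcoded CIT2-GFP strain pooled with four other GFP strains with rapamycin as positive control; median GFP fluorescence per well over plate mean of DMSO wells so 100% = DMSO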); settings: S. cerevisiae CIT2-GFP expression, 3 h, at 10 µM, stronger effect = higher value
[4] = TOR pathway LAP4-GFP level changes – S. cerevisiae, multiplex flow cytometry, primary screen (AID 1873;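 active = GFP signal, as percent of the solvent control, above the screen mean plus 3 SD, about 149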); settings: S. cerevisiae LAP4-GFP expression, 3 h, at 10 µM, stronger effect = higher value
[5] = yeast AGP1-GFP level changes, GLN3 branch – cell-based, multiplex flow cytometry, S. cerevisiae, primary screen (AID 1887;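 active = GFP signal above the screen-wide mean plus 3 SD, that is over about 124.5% of the solvent control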;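 note: AGP1-GFP fusion strain of S. cerevisiae within a five-strain barcoded multiplex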); settings: 3 h, at 10 µM, stronger effect = higher value
[6] = reduced mouse 2C T cell binding to pMHC/ICAM-1 vesicles – MLPCN validation set, flow cytometry, LFA-1/ICAM-1 modulator project, pilot screen (AID 2523;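 active = response below a set limit, under 55% cells CD8-positive and vesicle-bound, and CD8 cells' 90th-percentile brightness under 279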;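 for vesicle binding response: mean PE anti-B7-1 fluorescence of CD8+ cells relative to row control; 100% = QL9-loaded vesicles with DMSO vehicle in the same plate row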); settings: 2C mouse CD8+ T cells, at 7 µM, stronger effect = lower value; double positive events: measured here: CD8+/vesicle+ event percentage
[7] = target: Integrin beta-1 (Homo sapiens) + Integrin alpha-4 (Homo sapiens) (UniProt P13612+P05556); experiment: alpha4beta1 integrin LIBS antibody binding reduction – U937 cells, HUTS-21 mAb, flow cytometry, validation set, VLA-4 allosteric modulator project, pilot screen (AID 2674;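 active = inhibition above 50%, about 3 SD of the validation set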;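 note: antibody binding induced by the VLA-4 ligand LDV present at three times its Kd; 0% = LDV ligand with antibody and no compound and 100% = antibody without LDV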); settings: HUTS-21 LIBS mAb binding, at 6.7 µM, stronger effect = higher value, binding induced by LDV ligand
Sequence of Integrin beta-1 (Homo sapiens) + Integrin alpha-4 (Homo sapiens) (P05556 whole entry, looked up): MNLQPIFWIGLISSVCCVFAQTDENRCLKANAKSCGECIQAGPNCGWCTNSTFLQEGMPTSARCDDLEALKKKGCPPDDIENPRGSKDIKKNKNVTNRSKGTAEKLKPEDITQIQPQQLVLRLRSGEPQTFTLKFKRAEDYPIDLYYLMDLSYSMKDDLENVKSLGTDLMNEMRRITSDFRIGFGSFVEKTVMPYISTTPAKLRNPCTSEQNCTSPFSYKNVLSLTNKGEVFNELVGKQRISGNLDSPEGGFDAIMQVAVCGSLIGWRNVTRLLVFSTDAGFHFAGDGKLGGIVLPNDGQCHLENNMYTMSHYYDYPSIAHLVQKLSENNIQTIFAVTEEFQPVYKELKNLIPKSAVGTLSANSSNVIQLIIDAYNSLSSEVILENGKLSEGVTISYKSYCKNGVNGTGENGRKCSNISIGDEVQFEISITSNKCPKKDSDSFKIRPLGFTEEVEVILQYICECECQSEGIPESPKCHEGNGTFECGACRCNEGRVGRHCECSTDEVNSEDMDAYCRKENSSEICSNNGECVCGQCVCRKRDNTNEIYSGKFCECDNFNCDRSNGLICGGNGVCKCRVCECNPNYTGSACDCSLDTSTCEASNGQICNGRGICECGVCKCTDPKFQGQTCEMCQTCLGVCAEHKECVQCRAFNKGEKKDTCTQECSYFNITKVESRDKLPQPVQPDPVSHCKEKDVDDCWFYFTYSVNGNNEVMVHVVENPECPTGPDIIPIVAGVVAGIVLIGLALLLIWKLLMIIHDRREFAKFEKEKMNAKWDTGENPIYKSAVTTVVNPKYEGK
Sequence of Integrin beta-1 (Homo sapiens) + Integrin alpha-4 (Homo sapiens) (P13612 whole entry, looked up): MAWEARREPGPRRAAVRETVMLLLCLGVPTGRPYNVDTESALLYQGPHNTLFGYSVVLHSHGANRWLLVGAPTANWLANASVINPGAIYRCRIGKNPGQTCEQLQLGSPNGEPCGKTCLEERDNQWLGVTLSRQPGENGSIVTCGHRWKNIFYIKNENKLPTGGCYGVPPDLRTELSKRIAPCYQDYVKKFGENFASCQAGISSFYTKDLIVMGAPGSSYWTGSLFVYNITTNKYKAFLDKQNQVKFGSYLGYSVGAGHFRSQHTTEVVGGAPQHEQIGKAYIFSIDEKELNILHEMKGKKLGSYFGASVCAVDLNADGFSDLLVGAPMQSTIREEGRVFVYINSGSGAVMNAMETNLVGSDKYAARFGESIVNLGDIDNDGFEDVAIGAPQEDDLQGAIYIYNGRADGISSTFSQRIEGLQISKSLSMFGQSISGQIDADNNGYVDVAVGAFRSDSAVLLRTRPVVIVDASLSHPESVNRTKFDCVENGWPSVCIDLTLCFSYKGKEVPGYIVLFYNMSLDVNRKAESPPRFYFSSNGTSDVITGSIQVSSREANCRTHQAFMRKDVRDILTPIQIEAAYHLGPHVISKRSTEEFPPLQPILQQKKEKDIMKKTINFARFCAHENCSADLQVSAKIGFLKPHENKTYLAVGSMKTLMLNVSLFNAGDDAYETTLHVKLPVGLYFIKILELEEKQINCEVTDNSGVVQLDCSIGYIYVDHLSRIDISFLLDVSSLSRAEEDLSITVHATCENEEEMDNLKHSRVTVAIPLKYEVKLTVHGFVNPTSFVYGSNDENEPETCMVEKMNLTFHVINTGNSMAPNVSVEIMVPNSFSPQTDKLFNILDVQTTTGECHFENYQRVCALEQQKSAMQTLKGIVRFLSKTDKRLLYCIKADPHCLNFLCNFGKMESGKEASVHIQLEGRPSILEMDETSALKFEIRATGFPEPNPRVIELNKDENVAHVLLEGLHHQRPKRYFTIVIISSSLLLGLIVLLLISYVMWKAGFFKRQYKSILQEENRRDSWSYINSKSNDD

[8] = calorie-restriction mimetic ROS inhibitors, yeast – validation compound set, pilot screen (AID 2706;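 active = superoxide response below 65% of plate, a cut near 3 SD across the whole screen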;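 note: yeast exposed to compound for one week at 30 degrees C before staining; 100% = mean of all compound wells on the same plate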); settings: S. cerevisiae aging, superoxide DHE fluorescence; at 10 µM; stronger effect = lower value
[9] = target: Beta-adrenergic receptor kinase 1 (Homo sapiens) (UniProt P25098); experiment: GRK2 binders displacing RNA aptamer, biochemical, validation, human GRK2, bead flow cytometry (AID 488806;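 active = aptamer binding inhibition above 30%, about 3 SD of noise from non-fluorescent compounds; inactive = inhibition at or below 30%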); settings: bead-bound GRK2, FAM-aptamer displacement, at 10 µM, stronger effect = higher value
Sequence of Beta-adrenergic receptor kinase 1 (Homo sapiens) (P25098 whole entry, looked up): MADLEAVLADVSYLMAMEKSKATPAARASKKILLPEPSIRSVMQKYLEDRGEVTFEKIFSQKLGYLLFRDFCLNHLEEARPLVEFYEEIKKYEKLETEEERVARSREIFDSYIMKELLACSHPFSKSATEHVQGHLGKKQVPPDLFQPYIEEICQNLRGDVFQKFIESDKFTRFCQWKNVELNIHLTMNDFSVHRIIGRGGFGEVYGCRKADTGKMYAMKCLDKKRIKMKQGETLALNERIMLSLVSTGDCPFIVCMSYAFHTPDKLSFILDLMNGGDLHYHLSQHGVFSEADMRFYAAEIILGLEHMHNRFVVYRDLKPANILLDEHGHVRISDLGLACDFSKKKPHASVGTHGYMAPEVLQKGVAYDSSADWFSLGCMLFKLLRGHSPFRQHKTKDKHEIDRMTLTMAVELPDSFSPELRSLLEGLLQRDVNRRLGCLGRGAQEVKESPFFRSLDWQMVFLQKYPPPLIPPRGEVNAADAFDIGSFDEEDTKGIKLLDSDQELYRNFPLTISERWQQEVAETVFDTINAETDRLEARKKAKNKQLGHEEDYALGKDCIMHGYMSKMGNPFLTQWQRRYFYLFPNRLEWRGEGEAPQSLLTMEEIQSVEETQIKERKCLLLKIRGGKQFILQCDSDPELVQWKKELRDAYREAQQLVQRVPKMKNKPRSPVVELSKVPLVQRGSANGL

[10] = target: Beta-2 adrenergic receptor (Homo sapiens) (UniProt P07550); experiment: agonist-induced loss of surface beta2AR – cell-based, FAP fluorogen, flow cytometry, validation set, pilot screen (AID 504459;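 active = percent response above 42, roughly 3 SD of non-fluorescent test compounds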;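 note: agonist-driven loss of surface beta2AR via internalization measured by FAP dye flow cytometry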); settings: Am2.2-beta2AR cells, at 10 µM, stronger effect = higher value
Sequence of Beta-2 adrenergic receptor (Homo sapiens) (P07550 whole entry, looked up): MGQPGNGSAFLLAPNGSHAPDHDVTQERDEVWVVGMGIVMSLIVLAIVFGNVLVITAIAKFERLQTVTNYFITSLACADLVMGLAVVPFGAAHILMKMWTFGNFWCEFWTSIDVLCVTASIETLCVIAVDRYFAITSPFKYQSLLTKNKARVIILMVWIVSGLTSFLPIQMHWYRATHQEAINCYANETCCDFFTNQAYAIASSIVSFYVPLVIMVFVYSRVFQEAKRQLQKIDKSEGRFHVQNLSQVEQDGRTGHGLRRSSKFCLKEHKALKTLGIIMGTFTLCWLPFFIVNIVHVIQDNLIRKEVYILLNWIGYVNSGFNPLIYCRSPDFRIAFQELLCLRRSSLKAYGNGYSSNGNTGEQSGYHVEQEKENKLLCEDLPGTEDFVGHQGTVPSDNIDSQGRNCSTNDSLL

[11] = target: AP-2 complex subunit beta (Homo sapiens) (UniProt P63010); experiment: beta-arrestin/AP2 interaction blockers – biochemical, validation set, GST-AP2 beads, flow cytometry, pilot screen (AID 504541;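 active = inhibition above 54%, about 3 SD of non-fluorescent compounds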;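 note: AP2 carries R879A mutation and is captured from E. coli lysate; bead-bound FITC arrestin peptide fluorescence measuring arrestin peptide binding to AP2; 0% = DMSO wells and 100% = excess unlabeled arrestin peptide control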); settings: FITC arrestin peptide, at 10 µM, stronger effect = higher value, AP2 beta2 appendage fragment, R879A mutant
Sequence of AP-2 complex subunit beta (Homo sapiens) (P63010 whole entry, looked up, the tested form may be a part, one chain of several): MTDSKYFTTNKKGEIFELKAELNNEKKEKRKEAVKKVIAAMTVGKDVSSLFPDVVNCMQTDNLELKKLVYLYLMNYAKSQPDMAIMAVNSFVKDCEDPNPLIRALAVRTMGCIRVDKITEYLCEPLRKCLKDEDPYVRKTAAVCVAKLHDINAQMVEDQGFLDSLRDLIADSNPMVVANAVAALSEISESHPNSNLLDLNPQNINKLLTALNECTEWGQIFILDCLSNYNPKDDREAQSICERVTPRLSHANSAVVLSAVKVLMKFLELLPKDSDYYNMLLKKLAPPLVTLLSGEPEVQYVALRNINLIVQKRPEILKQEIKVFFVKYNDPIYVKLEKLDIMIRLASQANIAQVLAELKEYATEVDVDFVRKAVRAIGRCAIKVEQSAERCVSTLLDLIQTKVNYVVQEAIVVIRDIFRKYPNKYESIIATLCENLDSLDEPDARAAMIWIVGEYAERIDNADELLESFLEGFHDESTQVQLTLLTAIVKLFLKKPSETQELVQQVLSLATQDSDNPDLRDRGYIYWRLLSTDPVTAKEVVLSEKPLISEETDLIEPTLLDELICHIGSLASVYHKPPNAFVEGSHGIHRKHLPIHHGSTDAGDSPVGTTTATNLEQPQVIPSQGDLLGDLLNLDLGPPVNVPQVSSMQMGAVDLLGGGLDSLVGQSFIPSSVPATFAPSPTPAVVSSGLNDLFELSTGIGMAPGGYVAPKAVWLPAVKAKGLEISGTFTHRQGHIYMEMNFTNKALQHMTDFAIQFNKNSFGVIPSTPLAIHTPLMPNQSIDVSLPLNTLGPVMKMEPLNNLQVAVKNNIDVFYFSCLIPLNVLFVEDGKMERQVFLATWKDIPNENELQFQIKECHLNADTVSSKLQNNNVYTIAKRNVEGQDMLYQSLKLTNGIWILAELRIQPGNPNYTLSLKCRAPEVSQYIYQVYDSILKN

[12] = cytosolic pH regulators acting via V-ATPase – S. cerevisiae, pHLuorin, HTS validation (AID 504600; in the data active = response above about 15%;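 note: plate controls were DMSO for no effect and reference compound for full effect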); settings: V-ATPase proton transport, at 10 µM, stronger effect = higher value
[13] = test system: anti-desmoglein-3 scFv antibody binding to human DSG3; experiment: blockers of pathogenic pemphigus antibody–desmoglein-3 binding – biochemical, validation compound set, bead-based, flow cytometry, pilot screen (AID 588368;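 active = binding below the plate cutoff, the plate median minus 3 SD, with a reading above zero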;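 note: signal is the median channel fluorescence of bead-bound GFP antibody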); settings: Protein G beads, DSG3-Fc, scFv-GFP binding, at 10 µM, stronger effect = lower value
[14] = Nile Red efflux blockade in pump-expressing yeast – validation compound set, multiplex, phenotypic, pilot screen (AID 588506;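 active = efflux inhibition above 0.42, the validation set average plus 4 SD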;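 note: Nile Red retained in cells so higher fluorescence means more efflux inhibition; 0 = negative control wells and 1 = enniatin B 25 µM full block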); settings: S. cerevisiae pump-expressing triplex, Nile Red efflux flow cytometry; at 10 µM; stronger effect = higher value; the pumps come from Candida albicans
[15] = target: ATP-binding cassette sub-family B member 6 (Homo sapiens) (UniProt Q9NP58); experiment: blockers of ABCB6-driven porphyrin uptake – K562-ABCB6 cells, flow cytometry, validation set, pilot screen (AID 588550); settings: K562-ABCB6 porphyrin accumulation, 1 h, at 10 µM, stronger effect = higher value;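 note: 0% = DMSO wells and 100% = benzethonium chloride 70 µM positive control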
Sequence of ATP-binding cassette sub-family B member 6 (Homo sapiens) (Q9NP58 whole entry, looked up): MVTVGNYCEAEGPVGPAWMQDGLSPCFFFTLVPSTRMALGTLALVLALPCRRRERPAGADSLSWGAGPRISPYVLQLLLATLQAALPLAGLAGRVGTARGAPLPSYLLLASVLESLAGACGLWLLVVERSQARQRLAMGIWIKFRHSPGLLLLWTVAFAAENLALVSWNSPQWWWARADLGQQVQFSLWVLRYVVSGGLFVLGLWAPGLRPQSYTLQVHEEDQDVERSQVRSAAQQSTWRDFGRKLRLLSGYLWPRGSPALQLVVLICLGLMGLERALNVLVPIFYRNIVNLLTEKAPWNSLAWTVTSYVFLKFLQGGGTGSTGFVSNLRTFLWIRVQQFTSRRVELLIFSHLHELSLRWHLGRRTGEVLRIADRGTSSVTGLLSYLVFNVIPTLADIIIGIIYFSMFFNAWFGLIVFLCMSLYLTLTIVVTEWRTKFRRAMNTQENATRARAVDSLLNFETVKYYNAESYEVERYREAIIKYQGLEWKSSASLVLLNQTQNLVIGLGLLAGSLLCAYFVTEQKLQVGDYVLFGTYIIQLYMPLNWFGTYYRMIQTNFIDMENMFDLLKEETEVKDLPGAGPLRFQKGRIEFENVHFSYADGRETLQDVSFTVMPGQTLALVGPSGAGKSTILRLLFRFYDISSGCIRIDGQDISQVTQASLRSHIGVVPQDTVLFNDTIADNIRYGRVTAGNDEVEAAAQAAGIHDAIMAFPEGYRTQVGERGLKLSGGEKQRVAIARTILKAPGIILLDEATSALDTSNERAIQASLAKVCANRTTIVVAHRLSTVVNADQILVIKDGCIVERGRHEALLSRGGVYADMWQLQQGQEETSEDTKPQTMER

[16] = AML differentiation inducers, ER-HoxA9 marrow cells – cell-based, GFP/MAC1 double positive, flow cytometry, validation set, primary screen (AID 588685;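 active = differentiation response of at least 50%, scaled between solvent and reference control, from cells with both markers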;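 note: compound exposure lasts four days before antibody staining and flow analysis; 0% = DMSO wells and 100% = 5 µM fulvestrant positive control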); settings: stronger effect = higher value, normalized: vehicle 0, fulvestrant 100

Row | Compound | percent of DMSO control GFP [1] | GFP response vs DMSO [2] | percent response of DMSO control [3] | GFP response vs DMSO [4] | GFP response, % of DMSO [5] | double positive events [6] | vesicle binding response [6] | inhibition [7] | superoxide response (% of plate) [8] | aptamer binding inhibition [9] | response [10] | inhibition [11] | response [12] | binding (% of control) [13] | efflux inhibition (fraction of control) [14] | inhibition [15] | differentiation response [16]
1 | CCOC(=O)C1C2C=CC3(CN(c4ccc(Cl)c(F)c4)C(=O)C13)O2 (stereo not given) | 100% (inactive) | 99.3% (inactive) | 95.4% (inactive) | 96.6% (inactive) | 94.6% (inactive) | 58.3% | 171% (inactive) | -9.79% (inactive) | 105% (inactive) | 1% (inactive) | 1.75% (inactive) | 36.1% (inactive) | -0.79% (inactive) | 100% (inactive) | 0.33 (inactive) | 2% (inactive) | 12% (inactive)
2 | Cn1c(=O)c2nc3ccccc3nc2n(C)c1=O | 94.6% (inactive) | 103% (inactive) | 93.9% (inactive) | 112% (inactive) | 94.3% (inactive) | 61.5% | 198% (inactive) | 2.3% (inactive) | 99.2% (inactive) | 0% (inactive) | -7.58% (inactive) | -11.6% (inactive) | 2.81% (inactive) | 101% (inactive) | -0.1 (inactive) | 2% (inactive) | -12% (inactive)
3 | COc1ccc(CNC(=O)C2CCCN2C)cc1OC (stereo not given) | 98.8% (inactive) | 99.7% (inactive) | 101% (inactive) | 92.6% (inactive) | 96.7% (inactive) | 62% | 141% (inactive) | 1.59% (inactive) | 87.7% (inactive) | -2% (inactive) | 7.42% (inactive) | -3.62% (inactive) | -0.65% (inactive) | 104% (inactive) | -0.29 (inactive) | -5% (inactive) | -7.5% (inactive)
4 | COc1ccc(C(CC(=O)N2CCOCC2)C(C)C)cc1 (stereo not given) | 100% (inactive) | 99.6% (inactive) | 101% (inactive) | 118% (inactive) | 106% (inactive) | 55.7% | 56.1% (inactive) | 2.3% (inactive) | 77.9% (inactive) | 3% (inactive) | -9.06% (inactive) | -2.4% (inactive) | 1.44% (inactive) | 95.3% (inactive) | -0.06 (inactive) | 7% (inactive) | -18.4% (inactive)
5 | COC(=O)C1=CN(Cc2cccs2)C=C(C(=O)OC)C1c1cccc(Cl)c1 | 103% (inactive) | 107% (inactive) | 98.2% (inactive) | 92.3% (inactive) | 97.2% (inactive) | 61.5% | 186% (inactive) | 14% (inactive) | 103% (inactive) | 5% (inactive) | 9.92% (inactive) | 2.7% (inactive) | -0.61% (inactive) | 99.5% (inactive) | 0.26 (inactive) | 6% (inactive) | 6.49% (inactive)
6 | CC(C)OC(=O)c1ccc(NC(=O)c2cncc(Br)c2)cc1 | 103% (inactive) | 104% (inactive) | 98.6% (inactive) | 103% (inactive) | 88.5% (inactive) | 56.1% | 143% (inactive) | 16.3% (inactive) | 114% (inactive) | -1% (inactive) | 0.79% (inactive) | -2.11% (inactive) | 4.94% (inactive) | 99% (inactive) | 0.04 (inactive) | -3% (inactive) | -7.5% (inactive)
7 | COc1ccc2c(=O)c(-c3cnn(-c4ccccc4)c3)c(C)oc2c1 | 102% (inactive) | 101% (inactive) | 99.6% (inactive) | 115% (inactive) | 109% (inactive) | 58.6% | 153% (inactive) | -2.82% (inactive) | 91.1% (inactive) | 4% (inactive) | -30.2% (inactive) | 7% (inactive) | 1.88% (inactive) | 103% (inactive) | -0.13 (inactive) | -336% (inactive) | -0.06% (inactive)
8 | Cc1cn([C@H]2C[C@H](N=[N+]=[N-])[C@@H](CO)O2)c(=O)[nH]c1=O | 94.2% (inactive) | 138% (inactive) | 110% (inactive) | 82.5% (inactive) | 95.9% (inactive) | 61.7% | 179% (inactive) | 16.2% (inactive) | 88.8% (inactive) | 6% (inactive) | 2.53% (inactive) | -5.32% (inactive) | 9.2% (inactive) | 103% (inactive) | 0.05 (inactive) | 13% (inactive) | 14.7% (inactive)
9 | CN1CCCN=C1COC(=O)C(O)(c1ccccc1)C1CCCCC1 (stereo not given) | 103% (inactive) | 107% (inactive) | 93.1% (inactive) | 92.7% (inactive) | 96.5% (inactive) | 64% | 205% (inactive) | 7.85% (inactive) | 98.5% (inactive) | 6% (inactive) | 3.5% (inactive) | 12.1% (inactive) | 4.32% (inactive) | 91.9% (inactive) | -0.14 (inactive) | -5% (inactive) | 5.13% (inactive)
10 | O=C(Cc1cccc2ccccc12)N1CC[C@@]2(O)CCCC[C@H]2C1 | 92% (inactive) | 138% (inactive) | 104% (inactive) | 85.3% (inactive) | 85% (inactive) | 62% | 252% (inactive) | 10.3% (inactive) | 110% (inactive) | 11% (inactive) | 0.11% (inactive) | -11.6% (inactive) | 2.02% (inactive) | 105% (inactive) | -0.24 (inactive) | 10% (inactive) | -2.46% (inactive)
